Assay outcomes deposited in PubChem by National Center for Advancing Translational Sciences (NCATS).
Casp1 inh = qHTS Assay for Allosteric/Competitive Inhibitors of Caspase-1. Caspase-1 enzyme, Ac-WEHD-AFC fluorogenic rate. Potency, µM (series often up to 57.5 µM), inactives show at the top dose activity change, negative = inhibition, hits mostly inhibitors. 75,000 tested, 0.03% active. AID 900, 2007;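 further: plate controls were vehicle for no effect and no substrate for full effect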
15-hLO-2 inh = qHTS Assay for Inhibitors of 15-hLO-2 (15-human lipoxygenase 2); 110,000 tested, 0.56% active; Potency, µM (top dose mostly 57.1 µM), without a hit: at the top dose activity change, negative = inhibition, actives largely listed as inhibitors; Polyunsaturated fatty acid lipoxygenase ALOX15B (Homo sapiens), O15296; purified 15hLO-2, xylenol orange hydroperoxide absorbance; AID 881, 2007; further: on the % scale 0 is the no-effect control and ±100 the full control effect; nearly all actives have a fitted effect of over 60% in size
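Read-out: hydroperoxide product oxidises ferrous iron, measured as xylenol orange complex via the 573-to-405 nm absorbance ratio after 30 min. Reaction: 50 nM enzyme, 15 min compound preincubation, 45 uM arachidonic acid, 90 min RT, Hepes pH 7.5 with Triton X-100.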
Hsp90 Hop PPI = qHTS Assay for Disrupters of an Hsp90 Co-Chaperone Interaction; AID 595, 2007; AlphaScreen TPR2A-His6 binding biotin-Hsp90 C-terminal peptide; Hsp90 C-terminal peptide / TPR2A (Hop) interaction, human; Potency, µM (highest dose often 57 µM), inactives show top-dose activity change, negative = inhibition; 71,000 tested, 0.44% active; active means well fitted curve in either direction with a large enough effect; inconclusive means small, poorly fitted or top-dose-only effect, or another doubt; further: on the % scale 0 is the no-effect control and ±100 the full control effect
Tau fil binding = qHTS Assay for Tau Filament Binding. Microtubule-associated protein tau (Homo sapiens), P10636. recombinant tau filaments, thioflavin S fluorescence, 15 h; filaments grown with octadecylsulfate alongside compound. Potency, µM (series often up to 57.1 µM), for the others: at the top dose activity change, negative = inhibition. 71,000 tested, 2% active;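 further: on the % scale 0 is the no-effect control and ±100 the full control effect; actives lower thioflavin S fluorescence by blocking filaments or displacing dye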
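Tau 2 uM in ThS buffer dispensed; compound added; 60 uM ODS added (finals 1 uM tau, 30 uM ODS); 15 h 37 C; fluor ex450/em510.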
ALOX15 inhib = qHTS Assay for Inhibitors of 15-hLO (15-human lipoxygenase); AID 887, 2007; purified 15hLO-1, xylenol orange hydroperoxide absorbance; Potency, µM (titrated, usually from 57.1 µM), for the others: top-dose activity change, negative = inhibition, most hits filed as inhibitors; 74,000 tested, 1.4% active; Polyunsaturated fatty acid lipoxygenase ALOX15 (Homo sapiens), P16050; further: on the % scale 0 is the no-effect control and ±100 the full control effect; nearly all actives have a fitted effect of over 55% in size
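Compounds were preincubated 15 min at room temperature with 40 nM purified human enzyme (25 mM Hepes pH 7.5, 0.01% Triton X-100); 50 uM arachidonic acid reacted 6 min. Fe-xylenol orange detection, 30 min, absorbance ratio 573/405 nm.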
Caspase-7 inhib = qHTS Assay for Allosteric/Competitive Inhibitors of Caspase-7. AID 889, 2007. 75,000 tested, 0.02% active. Potency, µM (titrated, usually from 57.5 µM), for inactives: top-dose activity change, negative = inhibition, hits mostly inhibitors. P55210. recombinant caspase-7, Ac-DEVD-AFC fluorescence rate; active means well fitted inhibition curve with a large enough effect in the main read-out, with a control signal flat, not every such curve was filed as active; inconclusive means small, poorly fitted or top-dose-only effect, or a change in a side signal; further: % of control where 0% means no effect
Numbers without * were called inactive; [ ] = remark or other dose. Most compounds without a hit are left out; they make up all but 2.4% or so of the library. Unless noted, the call rests on the fitted dose curve; in most records, active means well fitted curve in the direction sought with a large enough effect; inconclusive means small, poorly fitted or top-dose-only effect, or another doubt; inactive means no such curve, though single readings can be large; an effect the other way counts as inactive or inconclusive. Potency means the concentration at half of the fitted maximal effect.

How did COCC(=O)NCCNc1nc2ccc(C)cc2cc1C do in these assays?
Casp1 inh: -3%; 15-hLO-2 inh: 12%; Hsp90 Hop PPI: 1%; Tau fil binding: 13%; ALOX15 inhib: 8%; Caspase-7 inhib: 2%

How did O=c1cc(O)cc(/C=C\c2ccc(O)c(O)c2)o1 do in these assays?
Casp1 inh: -4%; 15-hLO-2 inh: inconclusive; Hsp90 Hop PPI: 13µM*; Tau fil binding: 1%; ALOX15 inhib: 0.79µM*; Caspase-7 inhib: inconclusive

What do the screens show for `CC(C)=CCC[C@](C)(O)C1CC=C(C)CC1` (stereo partly drawn)?
Casp1 inh: 2%; 15-hLO-2 inh: -10%; ALOX15 inhib: 13µM*; Caspase-7 inhib: -8%

Results for COc1cccc(NC(=S)N2CCN(C/C=C/c3ccccc3)CC2)c1 ?
15-hLO-2 inh: 20%

What do the screens show for `COC(c1ccccc1Br)C(C)/C=C/CCO` (stereo not drawn)?
Casp1 inh: -1%[11.5 µM]; ALOX15 inhib: 1.6µM*; Caspase-7 inhib: -1%[11.5 µM]

What do the screens show for `Cc1ccc(-c2cc(C(F)F)nc(N3CCC(C)CC3)n2)cc1`?
Casp1 inh: 1%; 15-hLO-2 inh: 21%; Hsp90 Hop PPI: 25µM*; Tau fil binding: -1%; ALOX15 inhib: 2%; Caspase-7 inhib: -2%

What do the screens show for `CCn1c(=O)c2[nH]c(-c3ccccc3)nc2n(CC)c1=O`?
Casp1 inh: 2%; 15-hLO-2 inh: -9%; Hsp90 Hop PPI: -1%; Tau fil binding: 1%; ALOX15 inhib: 8%; Caspase-7 inhib: 0%

What do the screens show for `CN(C)c1ccc(-c2ccc3ncnc(N(C)C)c3c2)cc1`?
15-hLO-2 inh: 6%; Hsp90 Hop PPI: -4%; Tau fil binding: 5µM*; ALOX15 inhib: -1%; Caspase-7 inhib: inconclusive

Results for COc1ccc(Nc2nc(-c3sc(N)nc3C)cs2)cc1 ?
Casp1 inh: -4%; 15-hLO-2 inh: 2%[2.29 µM]; Hsp90 Hop PPI: inconclusive; Tau fil binding: 13µM*; ALOX15 inhib: -16%; Caspase-7 inhib: -2%

What do the screens show for `CCOc1ccc(N2C(=O)CC(/C=C3/N(C)c4ccccc4C3(C)C)C2=O)cc1` (stereo not drawn)?
Casp1 inh: 0%; 15-hLO-2 inh: -22%; Hsp90 Hop PPI: -20%; Tau fil binding: 25µM*; ALOX15 inhib: -25%; Caspase-7 inhib: -5%

Results for CNCCCCCCCCSc1nc(C(C)C)ccc1C(=O)c1cccs1 ?
Casp1 inh: -2%; 15-hLO-2 inh: 27%; Hsp90 Hop PPI: -6%; Tau fil binding: 13µM*; ALOX15 inhib: -6%[25.6 µM]; Caspase-7 inhib: -1%

What do the screens show for `COc1ccccc1Nc1nc(-c2cccs2)cs1`?
Casp1 inh: -2%; 15-hLO-2 inh: -15%; Hsp90 Hop PPI: -19%; Tau fil binding: 13µM*; ALOX15 inhib: inconclusive; Caspase-7 inhib: -3%

How did CCCn1c(N)c(Sc2ccccc2)c(=O)n(CCC)c1=O do in these assays?
15-hLO-2 inh: -1%

Results for C[C@H]1[C@H]2CC[C@H]3C4CC=C5C[C@@H](N(C)C)CC[C@]5(C)C4CC[C@]23CN1C (stereo partly drawn) ?
Casp1 inh: -3%; 15-hLO-2 inh: 0%; ALOX15 inhib: 5%[25.6 µM]; Caspase-7 inhib: 1%

What do the screens show for `CCOC(=O)Cn1c(CN2CC(C)OC(C)C2)nc2c1c(=O)n(C)c(=O)n2C` (stereo not drawn)?
Casp1 inh: 3%; Hsp90 Hop PPI: -10%; Tau fil binding: 19%; ALOX15 inhib: 7.9µM*; Caspase-7 inhib: -2%

What do the screens show for `NCCC[C@@H](CC(=O)N[C@@H]1CCNC[C@H]1C(=O)N[C@H](CC(=O)N[C@@H](CCC(=O)O)CC(=O)O)Cc1c[nH]c2ccccc12)NC(=O)C[C@H](CO)NC(=O)[C@@H]1CCCC[C@H]1N`?
Hsp90 Hop PPI: -16%; Tau fil binding: -4%

What do the screens show for `CCOC(=O)N1CCN(c2c(F)cc3[nH]c(=S)[nH]c3c2Br)CC1`?
Casp1 inh: -5%; 15-hLO-2 inh: 13µM*; Hsp90 Hop PPI: 0%; Tau fil binding: 16µM*; ALOX15 inhib: inconclusive; Caspase-7 inhib: -5%

What do the screens show for `Cc1ccc2c(NC(=O)C3CC3)c(C)ccc2n1`?
Casp1 inh: -2%; 15-hLO-2 inh: -2%; Hsp90 Hop PPI: 4%; Tau fil binding: 3%; ALOX15 inhib: 13%; Caspase-7 inhib: 0%

How did CCOC(=O)Nc1ccc2c(c1)Nc1ccccc1S2 do in these assays?
Casp1 inh: -1%; 15-hLO-2 inh: 13µM*; Hsp90 Hop PPI: inconclusive; Tau fil binding: inconclusive; ALOX15 inhib: 32µM*; Caspase-7 inhib: -4%

Results for c1ccc(Nc2nc(-c3ccc4c(c3)OCO4)nc3ccccc23)cc1 ?
Casp1 inh: -5%; 15-hLO-2 inh: -5%; Hsp90 Hop PPI: 26%; Tau fil binding: 25µM*; ALOX15 inhib: inconclusive; Caspase-7 inhib: -7%

Results for CCOC(=O)C1=C(Cc2ccc(OC)cc2)C(=O)c2ccccc2C1=O ?
15-hLO-2 inh: 13µM*

Results for CC1=NN(c2nc(-c3ccc(C)cc3)cs2)C(=O)C1N=Nc1ccc2ccccc2c1 (stereo not drawn) ?
15-hLO-2 inh: 13%

How did FC(F)(F)c1cc(CN2CC[C@@]3(CCCNC3)C2)cc(C(F)(F)F)c1 do in these assays?
Casp1 inh: -4%; 15-hLO-2 inh: 44%; Hsp90 Hop PPI: 1%; Tau fil binding: 5%; ALOX15 inhib: -7%; Caspase-7 inhib: -3%

How did COc1ccc(CCNC(=O)c2cc3c(=O)n4cccc(C)c4nc3n(Cc3ccncc3)c2=N)cc1 do in these assays?
15-hLO-2 inh: 4%; Hsp90 Hop PPI: 0%; Tau fil binding: 3.2µM*; ALOX15 inhib: -2%; Caspase-7 inhib: inconclusive

What do the screens show for `O=C(CN1C(=O)CCC1=O)Nc1ccc2c3c(cccc13)CC2`?
Casp1 inh: 2%; 15-hLO-2 inh: -8%; Hsp90 Hop PPI: -1%; Tau fil binding: -2%; ALOX15 inhib: 7%; Caspase-7 inhib: -3%

What do the screens show for `Cc1ccccc1Nc1nc(CSc2nnc(-c3ccoc3C)n2C)cs1`?
Casp1 inh: -5%; 15-hLO-2 inh: -5%; Hsp90 Hop PPI: -15%; Tau fil binding: inconclusive; ALOX15 inhib: 13µM*; Caspase-7 inhib: -23%

How did O=C(OCC(=O)c1ccc[nH]1)c1ccc(S(=O)(=O)N2CCCCC2)cc1 do in these assays?
Casp1 inh: 0%; 15-hLO-2 inh: 10%[2.29 µM]; Hsp90 Hop PPI: -1%; Tau fil binding: 80%; ALOX15 inhib: -1%; Caspase-7 inhib: 0%

What do the screens show for `CC(=NCc1ccncc1)C1=C(O)c2ccccc2C1=O`?
15-hLO-2 inh: -20%
